A short description of assay [1]: qHTS assay to identify small molecule agonists of the sonic hedgehog signaling (Shh) pathway (AID 1259368).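 Also: NIH/3T3-derived 3T3Gli1-Luc cells carrying a stable Gli1-driven firefly luciferase reporter; series mostly up to about 92 µM; nearly all actives have a fitted effect of over 15% in size.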 An outline of the steps: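 Cells of a mouse NIH/3T3 clone stably expressing luciferase under the Gli1 transcriptional response element are exposed to test chemicals for 24 hr at 37 C. Pathway activation is detected as a rise in luminescence.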
A short description of assay [2]: qHTS assay to identify small molecule antagonists of the sonic hedgehog signaling (Shh) pathway (AID 1259369). Also: nearly all actives have a fitted effect of over 45% in size. Also: potency is read from the fitted curve at half-maximal effect. The method in brief:
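Cells are plated and held 4hr at 37 C, compounds (DMSO) are pinned in, conditioned medium is added to stimulate the pathway, and after 24hr luciferase reagent is added for 30min before luminescence is read.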

Assay [3] in a line: qHTS assay to identify small molecule agonists of the androgen receptor (AR) signaling pathway in the presence of an antagonist - cell viability counter screen (AID 1259379; active = well fitted curve in the direction sought with a large enough effect in the repeat runs; an effect the other way counts as inactive or inconclusive;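 also: MDA-kb2 human breast cancer cells carrying an MMTV luciferase reporter; series mostly up to about 92 µM; nearly all actives have a fitted effect of over 25% in size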). The method in brief:
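Cytotoxicity is assessed by CellTiter-Fluor in MDA-kb2 cells carrying an MMTV-driven luciferase reporter. Cells receive 3.0uM nilutamide plus compounds at 15 concentrations and incubate 16 hr at 37C without CO2 before fluorescence reading.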

The nature of assay [4]: qHTS assay to identify small molecule agonists of the estrogen receptor beta (ER-beta) signaling pathway - cell viability counter screen (AID 1259380; active = well fitted curve in the direction sought with a large enough effect in the repeat runs; an effect the other way counts as inactive or inconclusive; also: nearly all actives have a fitted effect of over 30% in size). The method in brief:
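Cytotoxicity is measured in parallel with the reporter screen: after 16 hr compound exposure at 37C and a 2 hr LiveBLAzer step, CellTiter-Glo is added to the same ER-beta-UAS-bla HEK293T wells and luminescence read after 30 min.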

In assay [5] the target is Androgen receptor (Homo sapiens) (UniProt P10275). In words: qHTS assay to identify small molecule agonists of the androgen receptor (AR) signaling pathway in the presence of an antagonist (AID 1259381). Also: nearly all actives have a fitted effect of over 15% in size. Also: potency is read from the fitted curve at half-maximal effect. An outline of the steps: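 Agonist-mode confirmation screen: human MDA-kb2 cells stably expressing luciferase under an MMTV promoter bearing AR and GR response elements, co-treated with 3.0uM nilutamide (final). Luminescence measured after 16hr compound incubation.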
Sequence of Androgen receptor (Homo sapiens) (P10275 whole entry, looked up): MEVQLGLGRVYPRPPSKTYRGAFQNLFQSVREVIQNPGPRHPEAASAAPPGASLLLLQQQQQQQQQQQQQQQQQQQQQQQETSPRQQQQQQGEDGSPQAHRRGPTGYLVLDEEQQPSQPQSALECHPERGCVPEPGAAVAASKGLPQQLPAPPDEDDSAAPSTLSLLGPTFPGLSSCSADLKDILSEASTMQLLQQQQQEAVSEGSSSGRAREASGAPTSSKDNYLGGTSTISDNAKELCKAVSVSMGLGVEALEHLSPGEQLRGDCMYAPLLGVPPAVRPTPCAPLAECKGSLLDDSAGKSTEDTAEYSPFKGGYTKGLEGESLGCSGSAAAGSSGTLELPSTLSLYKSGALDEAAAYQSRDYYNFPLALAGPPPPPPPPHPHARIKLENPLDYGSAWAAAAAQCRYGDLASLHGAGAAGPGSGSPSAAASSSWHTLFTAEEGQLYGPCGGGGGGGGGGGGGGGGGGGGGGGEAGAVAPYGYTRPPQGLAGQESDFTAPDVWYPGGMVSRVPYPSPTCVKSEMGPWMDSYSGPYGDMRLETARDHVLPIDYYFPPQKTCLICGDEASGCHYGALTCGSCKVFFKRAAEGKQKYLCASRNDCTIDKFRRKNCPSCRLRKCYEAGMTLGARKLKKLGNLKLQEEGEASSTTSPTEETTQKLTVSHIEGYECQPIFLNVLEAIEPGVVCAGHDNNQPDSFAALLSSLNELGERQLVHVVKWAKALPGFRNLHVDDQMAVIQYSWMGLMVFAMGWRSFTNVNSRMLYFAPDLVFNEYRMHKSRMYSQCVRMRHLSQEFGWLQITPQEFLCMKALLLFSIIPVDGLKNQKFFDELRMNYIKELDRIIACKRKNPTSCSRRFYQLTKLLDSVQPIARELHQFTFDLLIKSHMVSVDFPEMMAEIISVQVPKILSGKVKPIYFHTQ

Assay [6] is described as follows: qHTS assay to identify small molecule antagonists of the estrogen receptor beta (ER-beta) signaling pathway - cell viability counter screen (AID 1259382; active = well fitted curve in the direction sought with a large enough effect in the repeat runs; an effect the other way counts as inactive or inconclusive; also: series mostly up to about 92 µM; nearly all actives have a fitted effect of over 55% in size). An outline of the steps: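 Cytotoxicity counter screen multiplexed with the beta-lactamase antagonist assay: GripTite HEK293T ER-beta-bla cells were treated 16 hr with test chemicals in the presence of 1nM 17-beta-estradiol, and viability was measured by CellTiter-Glo.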

Assay [7] addresses Estrogen receptor (Homo sapiens) (UniProt P03372). Put plainly: qHTS assay to identify small molecule agonists of the estrogen receptor alpha (ER-alpha) signaling pathway in the presence of an antagonist (AID 1259383). Also: top concentration of the series differs between compounds; nearly all actives have a fitted effect of over 15% in size. An outline of the steps: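 Agonist-mode confirmation in the presence of the ER antagonist ICI-182,780 at 10.0nM final. Breast-derived VM7Luc4E2 reporter cells were exposed to compounds for 22hr, and ERE-driven luciferase was quantified by luminescence.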

The nature of assay [8]: qHTS assay to identify small molecule agonists or antagonists of the thyroid stimulating hormone receptor (TSHR) signaling pathway - wild type cell line counter screen (AID 1259384). An outline of the steps:
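Wild-type HEK293 cells were plated 18 h at 37 C/5% CO2, pin-dosed with compound plus Ro20-1724 medium, held 30 min at room temperature, then given cAMP-d2 and anti-cAMP-cryptate; fluorescence was read after 1 h. Fifteen concentrations, triplicate.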

The nature of assay [9]: qHTS assay to identify small molecule antagonists of the TGF-beta/Smad signaling pathway - cell viability counter screen (AID 1346824; active = well fitted curve in the direction sought with a large enough effect in the repeat runs; an effect the other way counts as inactive or inconclusive; also: nearly all actives have a fitted effect of over 50% in size). An outline of the steps:
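SBE-bla HEK 293T cells were plated overnight at 37 C, then given compounds in DMSO plus TGF-beta1 (added as 0.25 ng/mL solution) for 5 hr. After the bla read, CellTiter-Glo was added to the same wells and luminescence read after 30 min at room temperature.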

Assay [10] can be described thus: qHTS assay to identify small molecule agonists of the TGF-beta/Smad signaling pathway - cell viability counter screen (AID 1346829; active = well fitted curve in the direction sought with a large enough effect in the repeat runs; an effect the other way counts as inactive or inconclusive; also: top concentration of the series differs between compounds; nearly all actives have a fitted effect of over 45% in size). The method in brief: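 In parallel with the Smad reporter read, viability of HEK 293T cells stably carrying SBE-bla is quantified by ATP luminescence following 5 hr compound treatment.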
A short description of assay [11]: qHTS assay to identify small molecule agonists of the TGF-beta/Smad signaling pathway (AID 1346859; active = well fitted activation curve with a large enough effect in the signal ratio in the repeat runs, not every such curve was filed as active; the % refers to the signal ratio; also: series mostly up to about 77 µM). An outline of the steps: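 Dual-wavelength fluorescence (460/530 nm emission) quantified beta-lactamase expression under the Smad binding element in HEK 293T cells following 5 hr compound treatment at 37 C.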
Assay [12] deals with Thyrotropin-releasing hormone receptor (Homo sapiens) (UniProt P34981). Put plainly: qHTS assay to identify small molecule antagonists of the thyrotropin-releasing hormone receptor (TRHR) signaling pathway (AID 1346877; active = well fitted inhibition curve with a large enough effect in the repeat runs, not every such curve was filed as active; also: series mostly up to about 51 µM). An outline of the steps: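 Antagonism is measured as suppression of the calcium response to 1 nM TRH in TRHR-HEK293 cells that have been dye-loaded for 2 h at 37 °C after overnight plating. Each compound is tested at 15 concentrations in triplicate.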
Sequence of Thyrotropin-releasing hormone receptor (Homo sapiens) (P34981 whole entry, looked up): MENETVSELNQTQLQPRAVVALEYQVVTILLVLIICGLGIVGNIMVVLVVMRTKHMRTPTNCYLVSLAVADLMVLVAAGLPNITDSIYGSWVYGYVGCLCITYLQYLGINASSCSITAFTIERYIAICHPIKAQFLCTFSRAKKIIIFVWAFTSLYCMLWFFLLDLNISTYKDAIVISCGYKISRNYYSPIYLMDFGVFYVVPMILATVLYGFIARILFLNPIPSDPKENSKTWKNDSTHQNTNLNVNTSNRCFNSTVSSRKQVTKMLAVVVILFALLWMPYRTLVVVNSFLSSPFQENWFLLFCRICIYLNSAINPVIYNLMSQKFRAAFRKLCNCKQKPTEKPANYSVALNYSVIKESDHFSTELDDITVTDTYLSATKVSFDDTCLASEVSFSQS

Assay [13] deals with Estrogen receptor beta (Homo sapiens) (UniProt Q92731). In words: qHTS assay to identify small molecule antagonists of the estrogen receptor beta (ER-beta) signaling pathway (AID 1259378; active = well fitted inhibition curve with a large enough effect in the signal ratio in the repeat runs, not every such curve was filed as active; the % refers to the signal ratio). An outline of the steps:
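ER-beta-UAS-bla HEK293T (GripTite) cells in 2% charcoal-stripped FBS medium were preincubated 6 hr at 37C, dosed with compound, then stimulated with 1 nM E2 (final) for 16 hr; beta-lactamase reporter read by B/G FRET fluorescence after 2 hr substrate loading.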

A short description of assay [14]: qHTS assay to identify small molecule agonists of the estrogen receptor alpha (ER-alpha) signaling pathway in the presence of an antagonist - cell viability counter screen (AID 1259386; active = well fitted curve in the direction sought with a large enough effect in the repeat runs; an effect the other way counts as inactive or inconclusive;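 also: series mostly up to about 92 µM; cells exposed to compounds for 22 h at 37 °C before the viability read; nearly all actives have a fitted effect of over 30% in size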). The method in brief: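 Cytotoxicity was measured in parallel with the ERE-luciferase agonist screen, in the same wells. The cells were VM7Luc4E2, which endogenously express ER-alpha, and treatment was with compounds plus 10.0nM ICI-182,780 for 22hr.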

Assay [15] deals with Progesterone receptor (Homo sapiens) (UniProt P06401). In words: qHTS assay to identify small molecule agonists of the progesterone receptor (PR) signaling pathway (AID 1346784). Also: nearly all actives have a fitted effect of over 30% in size. Also: potency is read from the fitted curve at half-maximal effect. An outline of the steps:
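The screen uses PR-UAS-bla HEK 293T cells in charcoal-stripped serum (2%). Compounds are applied for 16 hr at 37C after a 6 hr pre-incubation, and reporter activity is detected with a FRET beta-lactamase substrate after 2 hr at room temperature.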

Assay [16] has the same target. Put plainly: qHTS assay to identify small molecule antagonists of the progesterone receptor (PR) signaling pathway (AID 1346795; active = well fitted inhibition curve with a large enough effect in the signal ratio in the repeat runs, not every such curve was filed as active; the % refers to the signal ratio). An outline of the steps: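 After 6 hr plating at 37C in 2% stripped-serum medium, PR-UAS-bla HEK293T cells got compounds, then 1 nM R5020. Sixteen hours later, LiveBLAzer substrate was applied for 2 hr at room temperature and fluorescence was recorded.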

Assay [17] is described as follows: qHTS assay to identify small molecule antagonists of the progesterone receptor (PR) signaling pathway - cell viability counter screen (AID 1346798; active = well fitted curve in the direction sought with a large enough effect in the repeat runs; an effect the other way counts as inactive or inconclusive; also: series mostly up to about 92 µM; nearly all actives have a fitted effect of over 50% in size). The method in brief:
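Viability was determined by ATP-based luminescence (CellTiter-Glo) in PR-UAS-bla HEK293T cells cultured in 2% charcoal-stripped serum and incubated 16 hr with compounds under R5020 stimulation.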

The nature of assay [18]: qHTS assay to identify small molecule agonists of the progesterone receptor (PR) signaling pathway - cell viability counter screen (AID 1346799). Also: nearly all actives have a fitted effect of over 45% in size. The method in brief: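 Viability was scored by ATP luminescence (CellTiter-Glo, 30 min, room temperature) in the same wells used for the reporter readout, after 16 hr compound exposure of PR-UAS-bla HEK293T cells.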
Assay [19] addresses Estrogen receptor beta (Homo sapiens) (UniProt Q92731). Put plainly: qHTS assay to identify small molecule agonists of the estrogen receptor beta (ER-beta) signaling pathway (AID 1259377; active = well fitted activation curve with a large enough effect in the signal ratio in the repeat runs, not every such curve was filed as active; the % refers to the signal ratio). An outline of the steps:
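Measured by fluorescence intensity from a B/G FRET beta-lactamase substrate (2 h, room temperature) in ER-beta-UAS-bla HEK293T cells treated with DMSO-dissolved compounds for 16 hr at 37C and 5% CO2.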

In assay [20] the target is Thyrotropin receptor (Homo sapiens) (UniProt P16473). In words: qHTS assay to identify small molecule antagonists of the thyroid stimulating hormone receptor (TSHR) signaling pathway (AID 1259385). Also: nearly all actives have a fitted effect of over 20% in size. The method in brief:
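TSHR-HEK293 cells were plated and held 18 h at 37C/5% CO2, then given compound plus Ro20-1724 and stimulated with TSH at 1.5 ng/mL final. After 30 min at room temperature, cAMP was detected with cAMP-d2/anti-cAMP-cryptate (1 h) by fluorescence.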

A number with no mark means an inactive call. Records with an inconclusive call do not appear. Activity calls are given as the source filed them. Unless noted, calls follow the shape of the full dose curve.
% is scaled to controls: 0 for no effect and ±100 for the full control effect.

Sequence of Thyrotropin receptor (Homo sapiens) (P16473 whole entry, looked up): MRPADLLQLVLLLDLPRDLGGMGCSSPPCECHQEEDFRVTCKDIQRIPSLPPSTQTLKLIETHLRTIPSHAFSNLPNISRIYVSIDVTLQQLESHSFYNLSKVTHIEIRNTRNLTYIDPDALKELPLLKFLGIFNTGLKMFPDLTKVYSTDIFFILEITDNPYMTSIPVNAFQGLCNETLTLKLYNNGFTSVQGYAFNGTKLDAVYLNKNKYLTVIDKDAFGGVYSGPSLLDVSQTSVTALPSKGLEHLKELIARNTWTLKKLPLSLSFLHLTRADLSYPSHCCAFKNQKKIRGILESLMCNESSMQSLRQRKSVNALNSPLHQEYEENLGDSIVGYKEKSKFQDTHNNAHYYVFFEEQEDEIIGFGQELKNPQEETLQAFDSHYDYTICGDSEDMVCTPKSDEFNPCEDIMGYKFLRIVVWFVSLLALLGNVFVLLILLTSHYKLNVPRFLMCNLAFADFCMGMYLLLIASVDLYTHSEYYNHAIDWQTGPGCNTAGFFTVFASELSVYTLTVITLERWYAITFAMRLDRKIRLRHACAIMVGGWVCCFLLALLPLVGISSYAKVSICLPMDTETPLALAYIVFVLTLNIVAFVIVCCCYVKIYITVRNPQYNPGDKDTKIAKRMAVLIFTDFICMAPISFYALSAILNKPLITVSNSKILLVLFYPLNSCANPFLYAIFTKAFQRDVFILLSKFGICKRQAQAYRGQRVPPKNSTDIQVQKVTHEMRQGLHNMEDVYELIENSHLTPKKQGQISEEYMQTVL
Sequence of Estrogen receptor (Homo sapiens) (P03372 whole entry, looked up): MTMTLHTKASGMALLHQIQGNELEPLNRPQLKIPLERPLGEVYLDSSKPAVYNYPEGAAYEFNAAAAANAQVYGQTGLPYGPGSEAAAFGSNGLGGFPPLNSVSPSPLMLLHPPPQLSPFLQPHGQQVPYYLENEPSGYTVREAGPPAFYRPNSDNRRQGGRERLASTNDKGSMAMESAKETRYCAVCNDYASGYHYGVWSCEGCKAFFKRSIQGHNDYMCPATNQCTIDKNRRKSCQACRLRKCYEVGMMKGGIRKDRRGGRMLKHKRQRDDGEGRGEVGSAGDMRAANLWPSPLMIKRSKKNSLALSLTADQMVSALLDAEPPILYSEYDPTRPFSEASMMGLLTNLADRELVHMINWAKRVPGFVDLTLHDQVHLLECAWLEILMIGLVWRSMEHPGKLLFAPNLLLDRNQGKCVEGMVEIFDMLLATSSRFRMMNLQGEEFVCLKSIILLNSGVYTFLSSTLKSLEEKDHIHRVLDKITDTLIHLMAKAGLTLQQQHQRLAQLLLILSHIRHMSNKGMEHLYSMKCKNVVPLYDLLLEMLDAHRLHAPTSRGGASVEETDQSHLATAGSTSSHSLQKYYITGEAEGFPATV
Sequence of Estrogen receptor beta (Homo sapiens) (Q92731 whole entry, looked up): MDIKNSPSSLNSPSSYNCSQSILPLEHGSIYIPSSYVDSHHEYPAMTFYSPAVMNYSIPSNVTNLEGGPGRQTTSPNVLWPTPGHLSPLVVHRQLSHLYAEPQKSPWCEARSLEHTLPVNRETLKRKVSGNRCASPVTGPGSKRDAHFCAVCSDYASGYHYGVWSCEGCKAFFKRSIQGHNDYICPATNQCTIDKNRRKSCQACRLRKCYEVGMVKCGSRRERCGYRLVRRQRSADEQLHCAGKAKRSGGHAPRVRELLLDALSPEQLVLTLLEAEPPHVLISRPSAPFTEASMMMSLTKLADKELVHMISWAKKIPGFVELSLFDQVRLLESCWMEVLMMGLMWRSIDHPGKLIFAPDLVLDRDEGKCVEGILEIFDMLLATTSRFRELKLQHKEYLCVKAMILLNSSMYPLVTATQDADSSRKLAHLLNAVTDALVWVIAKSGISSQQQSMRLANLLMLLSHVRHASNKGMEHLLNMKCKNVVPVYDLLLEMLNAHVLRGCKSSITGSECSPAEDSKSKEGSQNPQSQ
Sequence of Progesterone receptor (Homo sapiens) (P06401 whole entry, looked up): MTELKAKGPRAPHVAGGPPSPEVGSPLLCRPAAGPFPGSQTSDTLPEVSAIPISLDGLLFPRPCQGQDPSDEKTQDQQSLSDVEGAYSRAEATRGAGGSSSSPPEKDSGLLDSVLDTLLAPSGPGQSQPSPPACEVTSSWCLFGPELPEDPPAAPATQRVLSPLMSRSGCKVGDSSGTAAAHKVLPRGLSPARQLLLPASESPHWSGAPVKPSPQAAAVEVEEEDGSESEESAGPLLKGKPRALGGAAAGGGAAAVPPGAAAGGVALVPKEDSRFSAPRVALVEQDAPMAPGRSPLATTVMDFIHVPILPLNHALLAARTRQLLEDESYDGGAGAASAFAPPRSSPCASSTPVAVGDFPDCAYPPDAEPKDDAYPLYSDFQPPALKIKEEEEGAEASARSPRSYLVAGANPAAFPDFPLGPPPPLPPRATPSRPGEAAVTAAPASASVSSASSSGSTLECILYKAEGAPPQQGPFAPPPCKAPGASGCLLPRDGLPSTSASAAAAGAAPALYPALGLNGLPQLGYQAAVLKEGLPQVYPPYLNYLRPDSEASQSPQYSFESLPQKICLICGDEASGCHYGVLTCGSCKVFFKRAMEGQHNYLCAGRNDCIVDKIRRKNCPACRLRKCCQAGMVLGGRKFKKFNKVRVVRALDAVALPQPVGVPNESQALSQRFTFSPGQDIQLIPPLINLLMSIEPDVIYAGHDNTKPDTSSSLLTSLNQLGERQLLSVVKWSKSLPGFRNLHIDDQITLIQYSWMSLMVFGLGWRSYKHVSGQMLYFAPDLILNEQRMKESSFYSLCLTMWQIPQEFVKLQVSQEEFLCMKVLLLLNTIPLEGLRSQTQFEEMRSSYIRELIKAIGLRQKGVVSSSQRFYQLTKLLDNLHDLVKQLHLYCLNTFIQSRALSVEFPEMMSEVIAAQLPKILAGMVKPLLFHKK

As to `CCCC(=O)O[C@]1(C(=O)CCl)[C@@H](C)C[C@H]2[C@@H]3CCC4=CC(=O)C=C[C@]4(C)[C@@]3(F)C(=O)C[C@@]21C`, the Potency entry in [1], in assay [2], in assay [3], in assay [4], in [6] and in assay [7] was “inactive” each time. Moreover, in [5], the Potency is 0.0047 µM (active). Also, the compound was called inactive in [8], in assay [9], in assay [10], in [11] and in [12].
As for `NC1CCN(c2cccc(Cl)n2)CC1`, the Potency result in assay [1], in assay [13], in [3], in [4], in assay [5] and in assay [6] was “inactive” in each case. For the same compound, the Potency entry in assay [15], in assay [16], in assay [17] and in assay [18] was “inactive” each time. In addition, the Potency in assay [2] was 1.33 µM (active). Further, the result in assay [14], in assay [9], in [10], in [11] and in assay [12] was inactive.
Consider `Cn1ccc2cc3c(cc21)CCN3C(=O)Nc1cccnc1`, for which the activity change in assay [1] was 11% [at 18.9 µM, active compounds read high]. The results for the activity change, negative = inhibition in [2] and in [16] were 1.03% [at 19 µM] and -0.261% [at 18.9 µM], respectively. Also, the activation in assay [19] was -2.3% [at 19 µM]; in assay [7], 12% [at 19 µM]; in assay [15] it was 1.39% [at 19 µM]; in assay [11], 2.76% [at 15.8 µM]. Further, the activity change, negative = cytotoxicity in [3] is 2.26% [at 19 µM]; in [14] it was -5.2% [at 19 µM]; in assay [18], 0.965% [at 19 µM]. Also, the cAMP activity change in [8] was -0.339% [at 18.9 µM]. The activity, negative = inhibition in assay [12] is -16.1% [at 10.5 µM].
For `C=C(C)C(=O)OCCC(C)OC(=O)C(=C)C` (configuration not stated), the Potency entry in assay [1], in assay [2], in assay [3], in assay [4], in assay [6] and in assay [7] was “inactive” in each case. Further, the Potency entry in assay [20], in assay [15], in assay [16], in assay [17] and in assay [18] was “inactive” in each case. In addition, the outcome in assay [8], in [14], in assay [11] and in assay [12] was inactive.
With `C=C(C)C1CC=C(C)C(O)C1` (configuration not stated), the Potency result in assay [1], in assay [2], in [3], in assay [4], in assay [6] and in [7] was “inactive” throughout. The Potency result in assay [20] is “inactive”. In addition, the call in assay [8], in assay [14], in assay [9], in assay [10], in assay [11] and in [12] was inactive. Moreover, in assay [15], the Potency is 17.3 µM (active).
As for `NC(=O)c1ncn([C@@H]2O[C@H](CO)[C@@H](O)[C@H]2O)c1N`, the Potency result in assay [1], in assay [2], in [3], in [4], in assay [6] and in assay [7] was “inactive” in each case. In addition, the Potency entry in assay [20], in assay [15], in assay [16], in [17] and in [18] was “inactive” each time. The outcome in [8], in assay [14], in assay [9], in [10], in assay [11] and in assay [12] was inactive.
On to `COc1ccc2cc(C=O)ccc2c1`, for which the Potency result in assay [1], in assay [2], in assay [13], in assay [3], in assay [5] and in assay [6] was “inactive” each time. Also, the Potency result in [7], in [20], in assay [15], in assay [17] and in [18] was “inactive” each time. Also, the compound was classed as inactive in [8], in assay [14], in assay [9], in assay [10], in assay [11] and in assay [12].
For the compound `CCCCNc1ccccc1`, the Potency result in assay [1], in assay [2], in [13], in assay [3], in [4] and in assay [5] was “inactive” each time. In addition, the Potency result in assay [6], in [7], in [20], in assay [15], in assay [16] and in [18] was “inactive” in each case. Besides, the result in [8], in [14], in [9], in assay [11] and in assay [12] was inactive.
With `Nc1cc(C(Cl)=C(Cl)Cl)c(S(N)(=O)=O)cc1S(N)(=O)=O`, the Potency entry in [1], in [2], in [3], in assay [6], in assay [7] and in [20] was “inactive” throughout. In addition, the Potency entry in [15], in [16], in assay [17] and in assay [18] was “inactive” throughout. In addition, the compound was classed as inactive in assay [19], in assay [8], in assay [14], in [9], in assay [10] and in [11]. Moreover, the outcome in assay [12] was inactive.
